Consider 13 compounds from PubChem BioAssay (NCI).

Among the test systems are SK-MEL-2 melanoma; EKVX NSCLC; SN12C renal; UO-31 renal; TK-10 renal; ACHN renal; CAKI-1 renal; A498 renal; CCRF-CEM leukemia; MOLT-4 leukemia.
Holding throughout (test): NCI-60 one-dose screen, 48 h (100 = growth as untreated, 0 = no growth, -100 = all killed)
Common to all, as to settings: 10 µM unless noted

Molecules are shown by their SMILES. Compounds without any hit were thinned out: in the full panel of roughly 83,000, 20% have a hit.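 96-well plates, one dose, 48 hours. Percent growth reported; active if below 10.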 Unmarked numbers belong to inactive results. Activity calls are given as the source filed them.

`C/C(=N\N=C1/C(=O)Nc2ccccc21)c1ccc2c(c1)Nc1ccccc1S2`: the growth in the assay with SK-MEL-2 melanoma is 80.5%; in the assay with EKVX NSCLC, 43.7%; in the assay with SN12C renal, 42.1%; in the assay with UO-31 renal, 34.4%; in the assay on TK-10 renal it was 78.7%; in the assay on ACHN renal, 56.1%. Moreover, the growth with CAKI-1 renal was 49.4%; with A498 renal, 28.2%; in the assay on CCRF-CEM leukemia, 45.8%; with MOLT-4 leukemia it was 11.4%.

Regarding `COc1ccc(-c2nc3cc(C)ccc3n2CC(=O)N=Nc2c(O)[nH]c3ccccc23)cc1`, the growth with SK-MEL-2 melanoma was 58%; with EKVX NSCLC it was 46%; in the assay on SN12C renal, -91.7% (active); in the assay on UO-31 renal it was 53.7%; in the assay on TK-10 renal it was 73.6%; with ACHN renal it was -12.5% (active). For the same compound, the growth with CAKI-1 renal is 53.3%; in the assay with A498 renal, 102%; with CCRF-CEM leukemia, 79.1%; with MOLT-4 leukemia it was 13.2%.

Take `Cc1ccc(C(=O)NN2C(=O)/C(=C/C=C/c3ccc([N+](=O)[O-])o3)SC2=S)cc1`: the growth is -89.8% (active) in the assay on SK-MEL-2 melanoma; -97% (active) with EKVX NSCLC; -89.3% (active) with SN12C renal; -100% (active) in the assay on UO-31 renal; -98.3% (active) with TK-10 renal; -100% (active) with ACHN renal. Also, the growth with CAKI-1 renal was -100% (active); in the assay with A498 renal, -73.3% (active); in the assay with CCRF-CEM leukemia it was 4.08% (active); in the assay on MOLT-4 leukemia, 9.73% (active).

With `N/N=C(\N)c1c(N)nc(=S)[nH]c1-c1ccc(Cl)cc1Cl`, the growth is 109% with SK-MEL-2 melanoma; 116% in the assay with EKVX NSCLC; 105% with SN12C renal; 85.8% with UO-31 renal; 147% with TK-10 renal; 107% with ACHN renal. Further, the growth is 96.9% in the assay with CAKI-1 renal, 125% in the assay on A498 renal, 94.6% with CCRF-CEM leukemia and 90.1% with MOLT-4 leukemia.

In the case of `CC1(C)CC[C@]2(C(=O)O)CC[C@]3(C)C(=CCC4[C@@]5(C)C[C@@H](O)[C@@H]6OC(c7ccco7)OC[C@@]6(C)C5CC[C@]43C)C2C1` (stereo not given in full), the growth in the assay on SK-MEL-2 melanoma is -23.4% (active); in the assay on EKVX NSCLC it was 22.8%; with SN12C renal, 20%; in the assay on UO-31 renal, 22.7%; in the assay with TK-10 renal it was 29.2%; with ACHN renal, 7.44% (active). Further, the growth in the assay on CAKI-1 renal was 33.1%; with A498 renal, 62.4%; in the assay with CCRF-CEM leukemia it was 21.7%; in the assay on MOLT-4 leukemia, 21%.

On to `C=C1CC[C@@H]2[C@]3(C)COC(c4ccco4)O[C@@H]3CC[C@@]2(C)[C@@H]1C/C=C1/C(=O)OCC1OC(C)=O` (stereo not given in full), for which the growth with SK-MEL-2 melanoma was 59.5%; in the assay on EKVX NSCLC, 89.3%; in the assay on SN12C renal, 3.28% (active); in the assay with UO-31 renal, 35.4%; in the assay with TK-10 renal, 111%; with ACHN renal it was 33.9%. Further, the growth was 36.1% with CAKI-1 renal, 129% in the assay with A498 renal, -19.8% (active) in the assay on CCRF-CEM leukemia and 2.43% (active) in the assay with MOLT-4 leukemia.

For `COc1ccc(C(=O)/C=C/c2ccc(OCc3ccccc3)c(OC)c2)cc1OC`, the growth with SK-MEL-2 melanoma is 72.7%; in the assay with EKVX NSCLC, 80.4%; in the assay with SN12C renal, 1.82% (active); in the assay with UO-31 renal, 31.4%; in the assay on TK-10 renal, 62.7%; with ACHN renal, 38.3%. Further, the growth in the assay on CAKI-1 renal was 38.8%; in the assay with A498 renal, 102%; in the assay on CCRF-CEM leukemia, 9.36% (active); with MOLT-4 leukemia, 9.48% (active).

As for `C#CCOc1cc(N(CC)CC)ccc1C(C(=O)NC(C)(C)C)N(C(=O)C1CCc2cc(F)ccc2O1)c1ccc(Br)cc1` (stereo not given), the growth in the assay with SK-MEL-2 melanoma is 110%; in the assay with EKVX NSCLC, 55.3%; in the assay on SN12C renal it was 76.9%; in the assay on UO-31 renal it was 51%; with TK-10 renal, 116%; in the assay on ACHN renal, 83.2%. Further, the growth was 58.7% in the assay with CAKI-1 renal, 135% in the assay with A498 renal, 63.6% with CCRF-CEM leukemia and 21.8% in the assay on MOLT-4 leukemia.

For the compound `COc1cc2c(c(OC)c1OC)C(=O)CC(c1cccc(NC(=O)[C@@H](N)CC(C)C)c1)O2` (stereo not given in full), the growth with SK-MEL-2 melanoma is 99.3%; in the assay with EKVX NSCLC, 99.1%; with SN12C renal, 84.4%; with UO-31 renal it was 78%; in the assay on TK-10 renal it was 115%; in the assay with ACHN renal, 103%. The growth was 80.6% in the assay on CAKI-1 renal, 89.3% in the assay on A498 renal, 97.6% with CCRF-CEM leukemia and 96.1% in the assay with MOLT-4 leukemia.

In the case of `O=C(Cn1c(/C=C/c2ccccc2)nc2ccccc2c1=O)Nc1ccccc1`, the growth in the assay with SK-MEL-2 melanoma was 94.7%; in the assay with EKVX NSCLC, 124%; with SN12C renal, 31%; in the assay on UO-31 renal it was 24.7%; in the assay on TK-10 renal, 75.6%; in the assay with ACHN renal it was 1.89% (active). The growth in the assay on CAKI-1 renal was 8.48% (active); in the assay with A498 renal, -29.9% (active); in the assay with CCRF-CEM leukemia, 71.4%; in the assay on MOLT-4 leukemia, 73%.

In the case of `COc1ccc([C@H](C)Nc2nc(Cl)nc3ccccc23)cc1`, the growth was 70.2% in the assay with SK-MEL-2 melanoma; 19.2% in the assay with EKVX NSCLC; 47.9% in the assay on SN12C renal; 47.1% in the assay with UO-31 renal; 66.9% in the assay on TK-10 renal; 54.3% with ACHN renal. Further, the growth with CAKI-1 renal was 56.4%; with A498 renal, 108%; in the assay on CCRF-CEM leukemia it was 34.9%; with MOLT-4 leukemia, 20.8%.

As to `COc1cccc(/C=C/c2nc3ccccc3c(=O)n2CC(=O)Nc2ccc(Cl)cc2)c1`, the growth in the assay with SK-MEL-2 melanoma was 111%; in the assay on EKVX NSCLC, 109%; with SN12C renal it was 39.2%; in the assay on UO-31 renal, 16%; in the assay with TK-10 renal, 32.2%; with ACHN renal it was -1.49% (active). The growth was 60.5% with CAKI-1 renal, 25.1% with A498 renal, 86.1% in the assay on CCRF-CEM leukemia and 90.6% in the assay on MOLT-4 leukemia.

Turning to `COc1ccc2[nH]cc(-c3cc(N)n4nc(-c5cn(C)c6ccccc56)cc4n3)c2c1`, the growth in the assay with SK-MEL-2 melanoma is -96% (active); in the assay on EKVX NSCLC it was -82.8% (active); in the assay with SN12C renal, -73.2% (active); in the assay with UO-31 renal, -93.7% (active); in the assay on TK-10 renal, -95.3% (active); with ACHN renal it was -100% (active). Also, the growth in the assay with CAKI-1 renal was -96% (active); in the assay with A498 renal, -80.6% (active); in the assay with CCRF-CEM leukemia, -39.3% (active); in the assay with MOLT-4 leukemia, -41.4% (active).
